Measurements: PubChem BioAssay (EPA / NIEHS)
Inconclusive results are not listed. Calls of active or inactive are those of the source. How the source made its calls: active means hit-call score of the fitted dose curve at least 0.9, where 1 is the maximum; inconclusive means response in the unintended direction; inactive means score below 0.9.

Columns and labels:
[1] = target: Estrogen receptor beta (Homo sapiens) (UniProt Q92731); assay: OT_ER_ERbERb_1440: Odyssey Thera (OT) 24-hour HEK293T Protein-Complementation Assay for Estrogen Receptor-beta/-beta Homodimer (AID 2283380);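 further: scored as signal increase over DMSO baseline for both agonists and antagonists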
Summary of the method: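 HEK293T cells stably expressing ER beta LBD (aa 310-547) homodimer fragment-complementation reporter, dosed 24 h. Cells formaldehyde-fixed, Draq5-stained; gain in nuclear (agonist) or nuclear plus cytoplasmic (antagonist) fluorescence versus DMSO read by laser scanning cytometry.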

[2] = target: Peroxisome proliferator-activated receptor gamma (Homo sapiens) (UniProt P37231); assay: OT_PPARg_PPARgSRC1_0480: Odyssey Thera (OT) 8-hour Protein-Complementation Assay for Peroxisome Proliferator-activated Receptor Gamma / SRC-1 Co-activator (AID 2283387);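 further: nuclear to cytoplasmic split Venus YFP fluorescence ratio reporting PPARg SRC-1 interaction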
Summary of the method: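 HEK293T transiently transfected with PPARg and SRC-1 fused to Venus YFP fragments, compounds 8 h at 37C. Fixed, Draq5-stained cells imaged; nuclear/cytoplasmic 488 nm fluorescence ratio over at least 350 cells per image; gain fitted versus DMSO.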

[3] = target: Peroxisome proliferator-activated receptor gamma (Homo sapiens) (UniProt P37231); assay: OT_PPARg_PPARgSRC1_1440: Odyssey Thera (OT) 24-hour Protein-Complementation Assay for Peroxisome Proliferator-activated Receptor Gamma/ SRC-1 Co-activator (AID 2283388)
Summary of the method: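 Cells carrying the PPARg/SRC-1 fragment-complementation reporter receive compound for 24 hours, are fixed and counterstained with Draq5, then imaged. Increased nuclear relative to cytoplasmic YFP fluorescence above DMSO baseline indicates binding activity.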

[4] = target: Retinoic acid receptor RXR-alpha (Homo sapiens) (UniProt P19793); assay: OT_NURR1_NURR1RXRa_0480: Odyssey Thera (OT) 8-hour HEK293T Protein Complementation Assay for Nurr1/retinoid X receptor (RXR) (AID 2283385)
Summary of the method: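 Compounds are applied to HEK293T cells carrying Nurr1 and RXRα linked to reporter fragments. After 8 h, fluorescence intensity reports heterodimer formation, with DMSO as baseline.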

[5] = target: Retinoic acid receptor RXR-alpha (Homo sapiens) (UniProt P19793); assay: OT_NURR1_NURR1RXRa_1440: Odyssey Thera (OT) 24-hour HEK293T Protein Complementation Assay for Nurr1/retinoid X receptor (RXR) (AID 2283386)
Summary of the method: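 Measured as fluorescence from a reconstituted split reporter, this 24 h HEK293T complementation assay scores compound-induced gain of Nurr1/RXRα association relative to DMSO.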

Measured: outcome

Sequence of Retinoic acid receptor RXR-alpha (Homo sapiens) (P19793 whole entry, looked up, the tested form may be a part): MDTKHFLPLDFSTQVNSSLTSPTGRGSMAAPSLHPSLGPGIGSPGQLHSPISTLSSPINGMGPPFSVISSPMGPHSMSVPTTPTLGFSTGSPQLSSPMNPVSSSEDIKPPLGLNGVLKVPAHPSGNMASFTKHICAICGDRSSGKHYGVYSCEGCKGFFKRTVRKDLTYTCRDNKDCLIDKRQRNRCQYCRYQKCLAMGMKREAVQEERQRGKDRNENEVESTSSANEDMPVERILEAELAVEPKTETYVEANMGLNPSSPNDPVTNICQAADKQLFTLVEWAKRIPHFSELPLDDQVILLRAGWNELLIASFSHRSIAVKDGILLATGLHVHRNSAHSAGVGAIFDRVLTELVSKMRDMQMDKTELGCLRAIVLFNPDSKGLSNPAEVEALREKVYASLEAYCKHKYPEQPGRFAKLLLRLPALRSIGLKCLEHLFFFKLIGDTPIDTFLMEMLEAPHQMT
Sequence of Estrogen receptor beta (Homo sapiens) (Q92731 whole entry, looked up, the tested form may be a part): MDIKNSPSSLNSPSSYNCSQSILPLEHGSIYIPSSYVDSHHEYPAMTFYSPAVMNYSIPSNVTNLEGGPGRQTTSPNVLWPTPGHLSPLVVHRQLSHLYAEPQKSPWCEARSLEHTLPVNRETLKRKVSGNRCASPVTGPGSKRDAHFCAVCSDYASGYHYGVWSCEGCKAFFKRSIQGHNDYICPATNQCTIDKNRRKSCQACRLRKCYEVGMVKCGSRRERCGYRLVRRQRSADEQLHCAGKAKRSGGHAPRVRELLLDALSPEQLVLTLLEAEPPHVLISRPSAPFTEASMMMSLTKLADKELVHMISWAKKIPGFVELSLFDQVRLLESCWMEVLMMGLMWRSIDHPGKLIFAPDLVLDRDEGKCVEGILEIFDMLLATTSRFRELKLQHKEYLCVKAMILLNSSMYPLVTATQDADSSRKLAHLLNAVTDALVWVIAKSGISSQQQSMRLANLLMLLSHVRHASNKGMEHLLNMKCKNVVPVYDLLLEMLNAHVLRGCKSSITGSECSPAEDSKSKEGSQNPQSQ
Sequence of Peroxisome proliferator-activated receptor gamma (Homo sapiens) (P37231 whole entry, looked up, the tested form may be a part): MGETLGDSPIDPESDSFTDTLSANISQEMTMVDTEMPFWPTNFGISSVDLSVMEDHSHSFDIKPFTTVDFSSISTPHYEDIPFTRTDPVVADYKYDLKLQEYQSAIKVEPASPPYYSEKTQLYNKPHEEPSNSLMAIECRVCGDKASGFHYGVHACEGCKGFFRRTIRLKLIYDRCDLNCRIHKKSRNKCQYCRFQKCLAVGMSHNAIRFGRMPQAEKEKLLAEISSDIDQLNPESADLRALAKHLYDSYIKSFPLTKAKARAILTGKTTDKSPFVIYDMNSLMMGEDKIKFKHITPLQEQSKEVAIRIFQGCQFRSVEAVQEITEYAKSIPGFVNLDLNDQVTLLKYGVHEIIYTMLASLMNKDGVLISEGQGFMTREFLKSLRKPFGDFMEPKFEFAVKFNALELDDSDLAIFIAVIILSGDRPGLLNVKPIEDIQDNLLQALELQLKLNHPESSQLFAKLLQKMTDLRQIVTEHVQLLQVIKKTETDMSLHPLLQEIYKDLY

C[Si](C)(C)O[Si](C)(C)C
inactive: [1] | [2] | [3]

CC1(C)C(=O)N(Cl)C(=O)N1Br
inactive: [2] | [3]

O=Cc1ccccc1S(=O)(=O)O
inactive: [1] | [4] | [5] | [2] | [3]

CC(CN=Cc1ccccc1O)N=Cc1ccccc1O (stereo not given)
inactive: [1] | [2] | [3]

C=C(C)[C@@H]1CC=C(C)C(=O)C1
inactive: [1] | [4] | [5] | [3]

CCOc1ccccc1O
inactive: [1] | [2] | [3]
